Screens as filed in PubChem BioAssay.
hNpr1 antagonist – human Npr1 receptor antagonism. P16066. HEK293 hNpr1 GloSensor cGMP, ANP-stimulated luminescence. Potency, µM (series often up to 46.3 µM), without a hit: at the highest dose activity change, negative = inhibition, hits mostly inhibitors. 76,000 tested, 1.6% active. AID 1347048; calls by dose curve; also: nearly all actives have a fitted effect of over 60% in size
Target sequence (P16066 whole entry, looked up): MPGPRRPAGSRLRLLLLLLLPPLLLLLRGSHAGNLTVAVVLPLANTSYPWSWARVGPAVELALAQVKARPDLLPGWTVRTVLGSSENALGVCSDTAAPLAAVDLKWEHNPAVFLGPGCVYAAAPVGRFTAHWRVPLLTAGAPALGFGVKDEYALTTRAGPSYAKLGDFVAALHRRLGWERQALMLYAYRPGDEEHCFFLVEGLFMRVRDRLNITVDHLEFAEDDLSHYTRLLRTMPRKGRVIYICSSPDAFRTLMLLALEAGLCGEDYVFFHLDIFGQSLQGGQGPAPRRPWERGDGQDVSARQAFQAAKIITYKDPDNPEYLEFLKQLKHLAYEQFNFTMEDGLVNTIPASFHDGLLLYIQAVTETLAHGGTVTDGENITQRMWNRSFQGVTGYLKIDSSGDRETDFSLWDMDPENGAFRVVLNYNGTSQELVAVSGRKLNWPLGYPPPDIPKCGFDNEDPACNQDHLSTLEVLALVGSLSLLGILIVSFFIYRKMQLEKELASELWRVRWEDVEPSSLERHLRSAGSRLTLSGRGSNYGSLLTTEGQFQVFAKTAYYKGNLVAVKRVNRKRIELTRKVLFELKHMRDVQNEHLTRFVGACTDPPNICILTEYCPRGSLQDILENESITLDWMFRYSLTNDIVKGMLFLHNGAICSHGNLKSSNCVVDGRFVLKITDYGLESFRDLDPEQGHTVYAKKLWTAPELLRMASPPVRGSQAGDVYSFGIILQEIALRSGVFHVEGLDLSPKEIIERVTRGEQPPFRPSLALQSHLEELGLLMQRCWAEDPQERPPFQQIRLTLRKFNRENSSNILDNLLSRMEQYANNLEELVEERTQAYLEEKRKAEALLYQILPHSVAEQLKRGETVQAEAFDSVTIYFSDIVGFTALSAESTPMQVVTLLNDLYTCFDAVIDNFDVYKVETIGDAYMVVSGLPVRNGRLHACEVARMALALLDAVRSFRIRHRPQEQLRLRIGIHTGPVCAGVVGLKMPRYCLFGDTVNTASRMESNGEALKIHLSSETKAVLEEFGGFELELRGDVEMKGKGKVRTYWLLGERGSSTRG
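HEK293 cells stably expressing human Npr1 and cGMP GloSensor pGS-40F, loaded 2 h with 2% GloSensor reagent, given compound 30 min at room temperature. Luminescence read before and 20 min after 0.1 nM hNppA.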
3T3 cytotox – cytotoxic compounds in NIH 3T3 cells; 94,000 tested, 4.3% active; NIH 3T3 viability, CellTiter-Glo ATP luminescence, 48-72 h; Potency, µM (doses to about 96.7 µM), inactives show at the highest dose activity change, negative = cytotoxicity, hits mostly inhibitors; AID 1345082; also: nearly all actives have a fitted effect of over 55% in size
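Viability of NIH 3T3 cells after 48 or 72 hr compound treatment at 37 °C was assessed by CellTiter-Glo, with luminescence imaged following a 10 min room-temperature step.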
Luciferase inh – blocks purified firefly luciferase enzyme activity. purified P. pyralis luciferase, luminescence, biochemical. Potency, µM (top dose mostly 115 µM), usual class: inhibitors. 76,000 tested, 2.5% active. AID 1347043; also: nearly all actives have a fitted effect of over 65% in size
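Purified P. pyralis luciferase (10nM final) in 50mM Tris acetate pH 7.5, 10mM Mg acetate, 0.01% Tween-20, 0.05% BSA with 10uM D-luciferin and 10uM ATP. Compounds titrated qHTS. Luminescence imaged on CCD.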
GPT2 inhibitor – inhibitors of human GPT2 alanine aminotransferase. Potency, µM (series often up to 57.7 µM), without a hit: at the highest dose activity change, negative = inhibition, usual class: inhibitors. Recombinant GPT2, coupled pyruvate oxidase/HRP Amplex Red fluorescence. Q8TD30. 100,000 tested, 0.25% active; also: nearly all actives have a fitted effect of over 60% in size
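Inhibition is scored from Amplex Red fluorescence generated when pyruvate oxidase and HRP act on pyruvate released by GPT2. Reactions contain 10ng/uL enzyme, 250uM a-KG and 2mM L-alanine and run 30 min at room temperature.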
HEK293 tox – HEK 293 cell cytotoxicity. HEK 293 viability, ATP luminescence (CellTiter-Glo), 48-72 h. Potency, µM (doses to about 115 µM), for the others: top-dose activity change, negative = cytotoxicity, actives largely listed as inhibitors. 94,000 tested, 6.6% active. AID 1345083; also: nearly all actives have a fitted effect of over 60% in size
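Cytotoxicity was scored by loss of ATP-coupled luminescence (CellTiter-Glo) in HEK 293 cells. Compound treatment ran 48 or 72 hr at 37 degree Celsius, 5% CO2, 95% humidity.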
Starred values were filed as active, the others as inactive; i = inactive; ? = inconclusive; / = not tested or not shown; [ ] = remark or other dose. Shown are actives, neighbours in structure and some others; about 10% of the full set was active somewhere. Unless noted, calls follow the shape of the dose curve; as a rule, active = well fitted curve in the direction sought with a large enough effect; inconclusive = small, poorly fitted or top-dose-only effect, or another doubt; inactive = no such curve, though single readings can be large; an effect the other way counts as inactive or inconclusive. % is scaled to controls: 0 for no effect and ±100 for the full control effect; potency is read from the fitted curve at half-maximal effect.

SMILES | hNpr1 antagonist | 3T3 cytotox | Luciferase inh | GPT2 inhibitor | HEK293 tox
c1ccc2oc([C@H]3CCN(C4CCCCC4)C3)nc2c1 | ? | -25%[174 µM] | ? | -26%[88.5 µM] | -19%[230 µM]
Cc1cc(C)cc(C(=O)N2CCCN(C)c3ccccc32)c1 | -1% | ? | i | i | 40µM*
O=C(O)C1(Cc2ccccc2F)CCCN(c2ncnc3sccc23)C1 (stereo not given) | -4% | -27% | i | -6% | ?
Cc1ccccc1S(=O)(=O)N1CCC(CCC(=O)O)CC1 | -1% | i | i | -2% | -1%
CC(C)CN1C(=O)CO[C@H](c2ccc(NC(=O)c3ccc(C(F)(F)F)cc3)cc2)[C@H]1CO | 13µM* | ? | 45µM* | -7% | ?
O=c1c2c(CO)c(-c3ccc(F)cc3)nn2ccn1Cc1ccc(F)cc1 | ? | -26% | i | -21% | ?
O=C(NCc1ccccc1F)C1CCN(Cc2ccccc2-c2cccnc2)CC1 | / | ? | / | 0% | ?
COc1ccc(C(=O)N[C@H]2C[C@H]3C(=O)Nc4ccc(-c5cccs5)cc4C(=O)N3C2)cc1 | -22% | -22% | i | 4% | ?
CN(C)Cc1cc(C[C@@H]2C[C@H](NC(=O)Nc3ccc(F)cc3)C2(C)C)no1 | -20%[70.6 µM] | ? | i | -2%[88.5 µM] | ?
O=C(Cn1ccn2nc(-c3ccc(F)cc3)c(CO)c2c1=O)Nc1cccc(Br)c1 | -3% | ? | i | -3% | 45µM*
COc1cccc(S(=O)(=O)N2CCCN(C)c3ccccc32)c1 | -6% | ? | i | -12% | ?
O=C(NCCc1ccc(Cl)cc1)c1nc(-c2ccc(Cl)cc2Cl)c2cnccn12 | / | -26% | / | -1% | ?
O=c1cc(-c2cccnc2)oc2c(NCCc3ccccn3)nccc12 | 1%[70.6 µM] | 35µM* | ? | 1%[88.5 µM] | ?
COc1ccc(F)c(-c2nc(CN3CCN4C(=O)CNC(=O)C4C3)c(C)o2)c1 (stereo not given) | 2% | i | i | ? | 3%
COc1cccc(C(=O)N2CCC3(CC2)NC(=O)N(c2cccc(F)c2)N3)c1 | 7% | ? | i | ? | ?
COC(=O)N1CCN(c2nccc(Nc3ccccc3F)n2)CC1 | / | ? | / | 1%[88.5 µM] | 89µM*
O=C(NC1CCCCC1)c1ccc2nnc(-c3cc(C(F)(F)F)cc(C(F)(F)F)c3)n2c1 | / | 32µM* | / | i | 35µM*
CC(C)c1csc(CN2CC[C@@H](c3ccc4c(c3)OCO4)[C@H](O)C2)n1 | ? | ? | i | i[11.5 µM] | 22µM*
CCOCC1(C)COc2ccc(C(=O)NCc3cc(OC)cc(OC)c3)cc2N1 (stereo not given) | -22%[70.6 µM] | -9%[138 µM] | i | -22%[88.5 µM] | ?
Cc1ccccc1-c1[nH]nc2ncc(-c3cccc(F)c3)nc12 | -23%[70.6 µM] | ? | 20µM* | 1%[88.5 µM] | 63µM*
COc1ccc(Nc2ccnc(N3CCCC(C(=O)N4CCC(Cc5ccccc5)CC4)C3)n2)cc1 (stereo not given) | / | 28µM* | / | -17% | 20µM*
Clc1cccc(CN2CC(CNc3cccnc3)C3(C2)CN(c2ccccc2)C3)c1 (stereo not given) | -20%[70.6 µM] | ? | i | 0%[88.5 µM] | ?
Oc1ccc(CCC2CCCCN2Cc2nc(Cc3cccc(F)c3)no2)cc1 (stereo not given) | -7% | ? | i | 0% | 22µM*
CN1Cc2cccn2CC1CNC(=O)NC1CCCCC1 (stereo not given) | 1% | -17% | i | i | 2%
Cn1cccc1C(=O)N[C@H]1CCN2C(=O)c3cc(Br)ccc3NC(=O)[C@@H]2C1 | -9%[70.6 µM] | 1%[174 µM] | i | 3%[88.5 µM] | -8%[172 µM]
SMILES | hNpr1 antagonist | 3T3 cytotox | Luciferase inh | GPT2 inhibitor | HEK293 tox
Cc1cccc(C)c1-c1cc(C(=O)NCc2ccc(F)cc2)c2cnn(C)c2n1 | / | ? | / | -4% | ?
O=C(NCCCc1ccccn1)c1ccc2nc(-c3ccc(F)cc3)cn2c1 | -13% | ? | ? | 2% | 45µM*
COc1cccc(Nc2cnc3ccc(-c4ccc(OC)c(OC)c4)nn23)c1 | -12%[70.6 µM] | 22µM* | i | -20%[88.5 µM] | 56µM*
Cc1nn(-c2ccccc2[N+](=O)[O-])c(C)c1[C@@H]1C=C[C@@H](NCc2ccco2)C1 | -17%[70.6 µM] | ? | i | -28%[88.5 µM] | 89µM*
CCCOC(=O)N1CCC(C(=O)Nc2cccc(-c3cccc(F)c3)c2)CC1 | ? | ? | i | -4% | 45µM*
C=CCn1cc2c3c(cccc31)[C@H](CC(C)C)N[C@H](C(=O)NCCN(C)C)C2 | 2%[70.6 µM] | 35µM* | i | ? | 35µM*
COCCNC(=O)C1CCCN(Cc2cccc(-c3ccccc3OC)c2)C1 (stereo not given) | / | ? | / | -3% | ?
C[S+](=O)([O-])N1CC2(Cc3ccccc31)CN(C(=O)NC1CCCC1)C2 | / | -10% | / | i | -5%
COc1ccc(C)cc1C(=O)N1CC(=O)N(c2cccc(Cl)c2)CC1C (stereo not given) | 3% | -21% | i | -23% | -17%
CCCn1ncc(N2CCC(C(=O)N3CCN(CC(=O)NCc4ccccc4)CC3)CC2)cc1=O | / | -20% | / | 4% | ?
CC(c1ccccc1)N1CCN(c2cccc(CN(C)[S+](C)(=O)[O-])c2F)CC1 (stereo not given) | / | ? | / | / | 79µM*
Cc1cc(C)c(CNC(=O)c2nc(-c3ccccc3)cc3c2ccn3C(C)C)c(=O)[nH]1 | -11%[70.6 µM] | ? | i | i | ?
CC(=O)Oc1ccccc1C(=O)Nc1ccc2c(c1)CN(Cc1ccc(Cl)cc1)C(=O)C(C)O2 (stereo not given) | ? | 25µM* | i | -6% | ?
CC(C)C[C@@H]1N[C@H](C(=O)NCc2cccs2)Cc2cn(CC3CC3)c3cccc1c23 | -18%[70.6 µM] | 71µM* | i | -4%[88.5 µM] | 63µM*
COc1c(F)cc(CN2CCCC3(CCNC3)C2)cc1F (stereo not given) | 0% | ? | i | -6% | ?
COc1ccc(S(=O)(=O)NC[C@@H]2C=C(C)[C@H](CC(=O)N(C)Cc3cccnc3)C[C@H]2C(C)C)cc1 | -12% | 10µM* | i | -11% | ?
Cc1cc(F)ccc1OC1CN(Cc2ccc(N(C)C)cc2)C1 | 0%[70.6 µM] | ? | i | i | 79µM*
O=C(c1ccccc1Cl)N1CCC(C(=O)N2CCCC2c2nc3ccncc3[nH]2)CC1 (stereo not given) | / | i | / | ? | 0%
